Source: PubChem BioAssay (National Center for Advancing Translational Sciences (NCATS))
In the library only some 6.5% were active in any assay of this set; here they are far more common.
HepG2 viability: qHTS for Inhibitors of TGF-b: Cytotox Counterscreen; HepG2 CAGA-GFP viability, ATP luminescence, 18 h; Potency, µM (series often up to 46.1 µM), for inactives: at the highest dose activity change, negative = cytotoxicity, usual class: cytotoxic; 0.76% of 410,000 active; AID 588856, 2011; further: potency means the concentration at half of the fitted maximal effect
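CellTiter-Glo luminescence gave cytotoxicity after 18 hours at 37 degrees C. The cells were HepG2 CAGA-GFP in 1% FBS DMEM, stimulated with 500 pg/mL TGF-beta after compound addition. %Activity was normalised to no-cell wells (complete cell-killing) and DMSO (no toxicity), and curves were fitted and classified.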
Giardia kill: Small Molecules that selectively kill Giardia lamblia: qHTS; Giardia lamblia trophozoite viability; activity change, % at 7.66 µM, hits read low; 0.15% of 340,000 active; AID 540267, 2011; in the data active means activity change below about -80%; inconclusive means between about -30% and that limit;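 further: parasites exposed to compound for two days anaerobically before the ATP read; on the % scale 0 is the no-effect control and ±100 the full control effect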
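Each well holds 100 Giardia trophozoites and compound. After two days (48 hrs) at 37 deg C in anaerobic conditions, ATP is quantified by luminescence.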
TGFb SMAD3 inh: qHTS for Inhibitors of TGF-b. HepG2 CAGA-GFP TGF-b/SMAD3 reporter, GFP fluorescence, 18 h; TGF-beta stimulated, 500 pg/mL final. Potency, µM (highest dose often 46.1 µM), for the others: top-dose activity, negative = inhibition, actives largely listed as inhibitors. 1.2% of 410,000 active; further: potency means the concentration at half of the fitted maximal effect; on the % scale 0 is the no-effect control and ±100 the full control effect; nearly all actives have a fitted effect of over 65% in size
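Cell-based qHTS in HEPG2 carrying a CAGA-GFP Smad reporter; compounds added before 500 pg/mL final TGF-beta, 18 h incubation at 37 degrees C, GFP fluorescence quantified per cell by imaging cytometry.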
HT1080 IDH1KD tx: qHTS for induction of synthetic lethality in tumor cells producing 2HG: qHTS for the HT-1080-IDH1KD cell line. AID 686971, 2013. 2% of 360,000 active. HT-1080 IDH1 knockdown viability, ATP luminescence, 48 h. Potency, µM (doses to about 46.1 µM), for the others: at the top dose activity, negative = toxicity, actives largely listed as cytotoxic;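 further: potency means the concentration at half of the fitted maximal effect; 0% = DMSO wells and -100% = cell-free medium wells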
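Using the IDH1-knockdown HT-1080 line run in the same batch and compound series as the NT line, viability after 48 h at 37 °C was determined by CellTiter-Glo luminescence and expressed as % activity.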
IL-1B inflam inh: qHTS for Inhibitors of Inflammasome Signaling: IL-1-beta AlphaLISA Primary Screen | THP-1 LPS/ATP IL-1B secretion, AlphaLISA, 16 h; hits give low values | activity change, % at 57.5 µM | 4.7% of 360,000 active | AID 743279, 2014; in the data active means activity change below about -50%; inconclusive means mostly about -30% to -49%; further: on the % scale 0 is the no-effect control and ±100 the full control effect
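THP-1 cells pretreated 1 hr with compounds (up to 57.5 uM final), then stimulated with LPS (250 ng/mL final) plus ATP (1.25 mM final); secreted IL-1B measured by AlphaLISA after 16 hr, decreased signal indicating inhibition.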
HT1080NT lethal: qHTS for induction of synthetic lethality in tumor cells producing 2HG: qHTS for the HT-1080-NT fibrosarcoma cell line; HT-1080-NT fibrosarcoma viability, CellTiter-Glo ATP luminescence, 48 h; Potency, µM (series often up to 46.1 µM), for inactives: top-dose activity, negative = less viability, most hits filed as cytotoxic; 1.6% of 360,000 active; AID 686970, 2013;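 further: NT is the 2HG producing partner of a matched IDH1 knockdown line; potency means the concentration at half of the fitted maximal effect; 0% = DMSO-treated cells and -100% = media-only wells without cells; nearly all actives have a fitted effect of over 55% in size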
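Fibrosarcoma NT cells, 750 per well in 5% FBS RPMI, were exposed to compound for 48 hours. Viability: CellTiter-Glo luminescence.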
Numbers without * were called inactive; [ ] = dose if it differs, or a comment. Unless noted, the call rests on the fitted dose curve; in most records, active means well fitted curve in the direction sought with a large enough effect; inconclusive means small, poorly fitted or top-dose-only effect, or another doubt; inactive means no such curve, though single readings can be large; an effect the other way counts as inactive or inconclusive.

Cc1cc(C)cc(NC(=O)/C=C/c2ccc([N+](=O)[O-])s2)c1 was read as HepG2 viability -2.8%, Giardia kill inconclusive, TGFb SMAD3 inh 4.3%, HT1080 IDH1KD tx inconclusive, IL-1B inflam inh -101.8* and HT1080NT lethal inconclusive.
CC(=O)C1=C(c2ccc(Cl)c(Cl)c2)N(C(C)=O)n2cnnc2S1 was read as HepG2 viability -93.7% and TGFb SMAD3 inh 5.62µM*.
Screening O=C1C=C(c2ccc3[nH]ccc3c2)C[C@@H](c2ccc(Cl)cc2)C1 returned HepG2 viability -23.0%, Giardia kill -6.6, TGFb SMAD3 inh 11.2µM*, HT1080 IDH1KD tx inconclusive, IL-1B inflam inh 0.0 and HT1080NT lethal inconclusive.
CC1CC(C)CN(C(=O)/C=C/c2ccc([N+](=O)[O-])s2)C1 (stereo unspecified) was read as HepG2 viability -4.2%, Giardia kill inconclusive, TGFb SMAD3 inh -11.9%, HT1080 IDH1KD tx inconclusive, IL-1B inflam inh inconclusive and HT1080NT lethal inconclusive.
`CCN(CC)CCNC(=O)c1ccc(NC(=O)c2cc(-c3ccco3)nc3ccccc23)cc1` gave HepG2 viability -73.5%, Giardia kill 9.0, TGFb SMAD3 inh -12.0%, HT1080 IDH1KD tx -17.9%, IL-1B inflam inh -88.6* and HT1080NT lethal -9.9%.
For O=C(NCc1ccncc1)[C@@H]1CCCN1C(=O)[C@@H]1CCCN1C(=O)c1cccc2ccccc12 the results were HT1080 IDH1KD tx 3.4%, IL-1B inflam inh -102.7* and HT1080NT lethal 4.4%.
Screening O=S(=O)(Cc1ccccc1)N1CCN(Cc2ccccc2)CC1 returned HepG2 viability -17.4%, Giardia kill 2.4, TGFb SMAD3 inh 0.0%, HT1080 IDH1KD tx -4.0%, IL-1B inflam inh 0.0 and HT1080NT lethal -8.2%[9.24 µM].
`Cc1sc2cc3c(c(C(=O)c4ccccc4)[n+]2c1C)-c1cccc2cccc-3c12` gave HepG2 viability -1.5%, Giardia kill 14.9, TGFb SMAD3 inh inconclusive, HT1080 IDH1KD tx 8.2µM*, IL-1B inflam inh -96.6* and HT1080NT lethal 8.2µM*.
For CCCOc1ccc(C2C(=O)N(C3CCCCCC3)CC(=O)N2C(C)C)cc1OC (stereo unspecified) the results were HepG2 viability -6.3% and TGFb SMAD3 inh -1.2%.
Screening CC(C)c1ccc(NC(=O)c2ccc(F)c(S(=O)(=O)N3CCc4ccccc43)c2)cc1 returned HepG2 viability -15.0% and TGFb SMAD3 inh -24.9%.
CN(Cc1ccccc1)c1ccc(/C=C/c2sc3ccccc3[n+]2C)cc1 was read as HepG2 viability -33.6% and TGFb SMAD3 inh 3.16µM*.
Screening NC(=O)NC(Cc1ccccc1)C(=O)N1CCN(S(=O)(=O)c2ccc(Cl)cc2)CC1 (stereo unspecified) returned HepG2 viability -2.7%, Giardia kill 0.2, TGFb SMAD3 inh -3.5%, HT1080 IDH1KD tx -2.3%, IL-1B inflam inh 9.8 and HT1080NT lethal -5.8%.
Screening CCOc1ccc(N(CC(=O)NCc2ccccc2)C(=O)CCC(=O)Nc2nccs2)cc1 returned HepG2 viability 7.2%, Giardia kill -11.0, TGFb SMAD3 inh 5.3%, HT1080 IDH1KD tx 2.8%, IL-1B inflam inh -3.5 and HT1080NT lethal -2.5%.
